# In the supplement of paper PMC11417369:
# In all, about 25,000 sequences were measured (“ln(normalized median fluorescence intensity)”: median about 6.7, highest 2% from about 10 on). The entries come from a sample that favours the highest values as a whole.
# Test system: PfHDP1 homeodomain (GST-tagged)
# Experiment: gcPBM binding intensity (ln(normalized median fluorescence intensity)); higher = stronger DNA binding
# In short: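 DNA-binding domains from P. falciparum, fused to GST and produced in E. coli, were put on an Agilent 4 × 180k double-stranded probe array for 1 h in 1× PBS holding 1% milk, 0.2 mg/ml BSA, 0.5% salmon testes DNA and 0.03% Triton X-100. Probes were primer-extended, 36 bp long and drawn from intergenic genomic regions, with negative controls included. After Alexa488 anti-GST antibody detection and a 488 nm scan, binding intensity was set as the highest Masliner-normalised natural-log median intensity across replicate spots of either probe orientation.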
row,Sequence,gcPBM binding intensity (ln)
1,AATCTAATATAATGCACACATAAAAAAAAAATCAAA [CACACA_site2714],10.2
2,TATATATATATAACAACACACACAGATCATAAAACT [CACACA_site8670],8.9
3,TGTAATATATGTATTGCACACCTATAACCATTATTT [CACACA_site8422],9.86
4,ATATATATCTTTTGTGTGCACATATATATAATATAT,10.9
5,AAAAATATAATATAATGTACACAAAAAAAAAAATTC [XGTACX_site3657],6.63
6,TTTTATTTCTTTGCACCATTTTAAATACAAACAAAT [CACACA_negctrl_site1553],11
7,CGAAATAAATCTTATGCACACAAATAATTAATTAAA [CACACA_site8491],10.5
8,TATAAAAAAAAAAAAAGTACTAACTTAAAACAATTT [XGTACX_site7969],5.92
9,AATATAATATAATGCACACATAAAACAAAAAAAAAA [CACACA_site3012],10.2
10,AAGAGAAATATATATTGTACAATAATTTTATTTGGT [XGTACX_site7642],6.21
11,AAAAAAAAAAAGCACACACACATATGAGTATATATA [CACACA_site4683],6.91
12,TTGTGCTTGATATCACGGACAAGCTCATATTATATA [XGTACX_site4553],6.03
13,TTAATTATCCATTTTGCACACATTTTAAAACATGAA [CACACA_site189],10.7
14,ATTAAATGCAGTTCGGTGCATTAAGGTTATGATGAA [GTGCAC_site9883],10.7
15,TTCATATTATAGTGCACACAAAAATATATATATGGT [CACACA_site2855],10.4
16,AGTGGGATTTTTAATTGTACATAAATAATATCATAA [XGTACX_site4163],6.56
17,CTCTTCTATATATAAGCATGCATTCATAATAATTTA [TGCATGCA_site679],7.04
18,ATAAAATATAGGTATGCACACACATATACTTCTGTG [CACACA_site8398],8.84
19,AAAAAAAAAAAAAGCACACACACATATGTGTATATA [CACACA_site8225],6.86
20,TATATATATATATTCACACATAAAAATAAAATAAAA [CACACA_site4774],8.8
21,ATATCTATAATAAATACACACATTTATATAGATAAA [CACACA_site7518],6.38
22,ATATATATATATATTGTGCACAAAAAAAAATAAGCA,10.7
23,GGGTTTTTAAAATGTAGTACATATGTAAACATCAAA [XGTACX_site1262],6.7

row,Sequence,gcPBM binding intensity (ln)
1,AGGATATGCAGACACACACACATATAGATTTATATA [CACACA_site7100],6.6
2,AAAAAAAAAAAAAAAAGTACAAAAATATATATGCAT [XGTACX_site8392],6.48
3,TATATTATTAATTAAGCACACATTATTTTTATAATA [CACACA_site3982],6.37
4,TATGTATATATTTGTGCACACCAAAGTTTGATTTTA [CACACA_site1861],11.4
5,TCTAGGAAAAATTATAGTACACAAAAATATATATAT [XGTACX_site4136],7.95
6,TATATGTATAGAAAATGTACATATAAATATATATAT [XGTACX_site3420],7.94
7,AATATAATATAATGCACACATAAAAAAAAAATCAAA [CACACA_site122],11
8,TCTACTATTATATATTGTACAAATGATACTTATATT [XGTACX_site1819],6.61
9,TATATATATATCAAGTGTACTTGTGTTTGTAATATT [XGTACX_site8854],8.6
10,GATGTTCATCACTACACACACAAAGAAATATAAATA [CACACA_site7294],6.57
11,AGTAATAGTTTGTGCACACTCAAGTATATCATATAT [CACACA_site4034],11.2
12,CACAAAATAAATTAAACACACAACATCATATATGTA [CACACA_site846],6.57
13,ATGTATGTTTGTTATGCACACAAATGCATCTTATTT [CACACA_site8861],10.3
14,ATAATATAAATACAAACACACAATTGTGTCCACATT [CACACA_site6920],6.79
15,TTACTTGTTTATTTTTTTTTTTTTTTTTTTTTTGTT [TGCATGCA_negctrl_site103],5.62
16,TATTCAACATAATATGCACACAAAAATTATGGAACG [CACACA_site8660],9.99
17,TACTTATTATGAAACACACACCAAAACTACAGAATA [CACACA_site6265],7.04
18,AATATTTTAAATATTGCATGCAATGAAAAATGTAAA [TGCATGCA_site139],7.73
19,AAGACAAATTTTACATGTACAAATATATTACATATA [XGTACX_site7060],6.83
20,AGGGAATATTTTTATGCATGTGCTTACACATTACAA [TGCATGCA_site830],6.83
21,ACACAAAACAAAAAGGTGCTGTATAAATGGGTGTAT [GTGCAC_site9905],7
22,GTGTATTTGGTGCGCACACACATGCAAAAAGAAATA [CACACA_site4768],9.15
23,AAATAAAATTATAATACATGCATACATACATATATA [TGCATGCA_site69],6.3

row,Sequence,gcPBM binding intensity (ln)
1,TATTTAACACCTTATACACACTTTCTTCCTTTTTTA [CACACA_site4590],7.12
2,AAATACATACATTAATGTACAAATAGAAACACTCTT [XGTACX_site1512],6.85
3,AAACAATTATTATATTGTACATATATTACATTATTA [XGTACX_site1089],6.23
4,ATATATATATATATATGTACATATTATTAATAATAT [XGTACX_site6667],9.32
5,ACTAAACTTTTATGTACACACATATAACATTAATTT [CACACA_site5276],6.98
6,AAAGAAATGAAATATACACACATACCTATATACATA [CACACA_site7817],6.63
7,ATTTTATTTATATACACACACATATATATATTATAT [CACACA_site822],7.09
8,ATATTTTCAGTTCTCCATTATGTTCCCATTATTTTT [CACACA_negctrl_site990],7.03
9,TTATCTCTACAAAGTGCACACACGTAAAAACATATA [CACACA_site3957],8.98
10,TAGAAGCATCATTTTACACACATGCAAATGTAAACT [CACACA_site6973],6.66
11,ATTGTATCTGTATATGCACACAATATCTGTACTTCT [CACACA_site5445],10.1
12,GTATATTAATAAACATGTACACAATTTATTTATATT [XGTACX_site1012],6.6
13,ACAAATAAGTTTTGTAGTACTGTGTATATATATATA [XGTACX_site6901],8.95
14,TTTAAAAATAAAAGTACACACATAAACATATTGCAC [CACACA_site6784],7.47
15,TATATAACCGAGTGCACACACAAAAAAAAAGTGAAC [CACACA_site6806],10.8
16,TATATATATATATATACATGCATATTTTTTATTTTT [TGCATGCA_site464],9.46
17,AGGAAAATTATGAATGGTACAGAATATATTAGGAGA [XGTACX_site6282],7.46
18,GTACACATATAATATACACACAACAAATATGCACAT [CACACA_site1010],10.6
19,CACACGCACGAACACACACACACACGCGCACATATA [CACACA_site6304],8.54
20,TGTGTTTATACGTTTTGTACATATTTTTATTTTGTA [XGTACX_site6425],6.74
21,CTTAAAAACAAAAATGCACACATAATAAGCATATGT [CACACA_site9149],9.58
22,TTTATGCACGCGTGCACACACATATGAAAAAAGGTA [CACACA_site3315],11
23,ATTTATATAAAGAATGTACACACAGAAATGCACCCA [CACACA_site8715],10.7

row,Sequence,gcPBM binding intensity (ln)
1,TTGCAATAATGTTGCACACTAAATAGTCATATATAA [CACACA_site263],9.77
2,TATTAACACTTTATAGAAACAAAAAAATAAGCAAAA [XGTACX_negctrl_site295],6.79
3,ATATTAAAGCCTTTTTGTACATATAAATAAACATAG [XGTACX_site4667],6.66
4,AAATACTGTACAAAGGTGCATAAAAAGTGGGGCATA,9.07
5,TATGTATGTTAGTGTGCACACATAAATATTATATAT [CACACA_site9121],11.1
6,TATAAAATAAATTGTGCACACATATTTATAAATATG [CACACA_site2330],10.5
7,TATCTTACTTTTTGCACACACTAATATTATTGTTTA [CACACA_site4990],11.1
8,TCCTTTCAACCATATATAATGACATGTACTCAAAAA [GTGCAC_negctrl_site417],6.77
9,ATAATACATATAGAAGGTACACTATTATTTTCCTGA [XGTACX_site903],6.13
10,TTTATAAAATTTATTGCACACAATTATTTTATAATT [CACACA_site2489],9.98
11,TATGTATGTATTAATGCGCACACAAAAAATAACAAT [CACACA_site8551],7.73
12,AACGGGGGTAGTTTTATGCACACGTTTATTAATGCT [CACACA_site3173],9.56
13,AGCATTTTTCATTTTGCACACATGTTTTATGGGTAT [CACACA_site5839],10.5
14,GGAGGTTGTTATAAAAGTACAAAAAGTTGCAATTTT [XGTACX_site7351],10.7
15,TCAAGTATTAAAATGGGTACATAAATATGTGTATAT [XGTACX_site5884],6.63
16,TAGTAAAAACCAAAATGTACATGTGCCATTTTTTTA [XGTACX_site2630],6.15
17,CATATATATTTTATATGTACATATATATTTTATATA [XGTACX_site8665],6.35
18,TCTAATTATCACATTGCACACACATTTCCTTTTACA [CACACA_site9140],9.66
19,GTATTTCTTTAATATACACACACCAAAACAAAAAAA [CACACA_site579],6.98
20,ATTATGCACGGACACACACACACACCCCTAAAAAAT [CACACA_site5426],10.5
